Test results taken from PubChem BioAssay (NCATS).
Records with an inconclusive call do not appear. Calls of active or inactive are those of the source. Calls follow the shape of the dose curve; as a rule, active = well fitted curve in the direction sought with a large enough effect; inconclusive = small, poorly fitted or top-dose-only effect, or another doubt; inactive = no such curve, though single readings can be large; an effect the other way counts as inactive or inconclusive.

Legend:
CRL-7250 = normal cell line; assay: Cytotoxic Profiling of Annotated Libraries Using Quantitative High-Throughput Screening (AID 1296008); conditions: Five cell lines viability, CellTiter-Glo ATP luminescence, 48-72 h; max response: hits give low values; also: nearly all actives have a fitted effect of over 60% in size; as to max response: % is scaled to controls: 0 for no effect and ±100 for the full control effect
Procedure, shortened: (§1)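 Cells exposed to compounds for 48 or 72 hr at 37 degrees Celsius. Viability read as ATP-coupled luminescence with CellTiter-Glo after 10 min at room temperature.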

HEK293 = assay: as above; conditions: Five cell lines viability, CellTiter-Glo ATP luminescence, 48-72 h; max response: hits give low values
Procedure, shortened: as §1

HaCat [1] = assay: as above; conditions: Five cell lines viability, CellTiter-Glo ATP luminescence, 48-72 h; max response: hits give low values
Procedure, shortened: as §1

KB-3-1 = assay: as above; conditions: Five cell lines viability, CellTiter-Glo ATP luminescence, 48-72 h; max response: hits give low values
Procedure, shortened: as §1

NIH3T3 = assay: as above; conditions: Five cell lines viability, CellTiter-Glo ATP luminescence, 48-72 h; max response: hits give low values
Procedure, shortened: as §1

MCC-13 = assay: qHTS assay to identify novel small-molecules to repurpose for Merkel cell carcinoma treatment (AID 1296009); conditions: MCC and control cell lines, CellTiter-Glo viability, 72 h; series mostly up to 46 µM; also: nearly all actives have a fitted effect of over 60% in size
Procedure, shortened: (§2)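 Cells were incubated with compound for 72 hr at 37 degree celsius before CellTiter-Glo addition. Luminescence was normalized with no-cell wells as full cytotoxicity and DMSO as baseline.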

MCC-26 = assay: as above; conditions: MCC and control cell lines, CellTiter-Glo viability, 72 h; series mostly up to 46 µM
Procedure, shortened: as §2

MKL-1 = assay: as above; conditions: MCC and control cell lines, CellTiter-Glo viability, 72 h; series mostly up to 46 µM
Procedure, shortened: as §2

MKL-2 = assay: as above; conditions: MCC and control cell lines, CellTiter-Glo viability, 72 h; series mostly up to 46 µM
Procedure, shortened: as §2

UISO = assay: as above; conditions: MCC and control cell lines, CellTiter-Glo viability, 72 h; series mostly up to 46 µM
Procedure, shortened: as §2

WaGa = assay: as above; conditions: MCC and control cell lines, CellTiter-Glo viability, 72 h; series mostly up to 46 µM
Procedure, shortened: as §2

C33A = assay: Primary qHTS to identify gynecologic anti-cancer compounds using libraries of approved drugs and bioactive compounds (AID 1345084); conditions: Gynecologic cancer cell panel viability, ATPlite luminescence, 48 h; series mostly up to 57.5 µM; also: % is scaled to controls: 0 for no effect and ±100 for the full control effect; nearly all actives have a fitted effect of over 55% in size
Procedure, shortened: (§3)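 Five-point cytotoxicity, 48 h drug exposure at 37 C, 5% CO2, on cells seeded 16 h beforehand. ATP content read by ATPlite luminescence.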

CAOV3 = assay: as above; conditions: Gynecologic cancer cell panel viability, ATPlite luminescence, 48 h; series mostly up to 57.5 µM
Procedure, shortened: as §3

CASKI = assay: as above; conditions: Gynecologic cancer cell panel viability, ATPlite luminescence, 48 h; series mostly up to 57.5 µM
Procedure, shortened: as §3

Es-2 = assay: as above; conditions: Gynecologic cancer cell panel viability, ATPlite luminescence, 48 h; series mostly up to 57.5 µM
Procedure, shortened: as §3

HeLa = assay: as above; conditions: Gynecologic cancer cell panel viability, ATPlite luminescence, 48 h; series mostly up to 57.5 µM
Procedure, shortened: as §3

W2 = assay: qHTS profiling for inhibitors of Plasmodium falciparum proliferation (AID 504749);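 also: 0% = DMSO vehicle and full inhibition = artemisinin control; nearly all actives have a fitted effect of over 60% in size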; conditions: P. falciparum in erythrocytes, SYBR Green DNA, 72 h; series mostly up to 28.7 µM
Procedure, shortened: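 Readout was DNA-dye fluorescence from lysed cultures, ex 485/em 535 nm. Parasitized red cells had grown 72 h with compound; data scaled between 0.29 uM artemisinin and DMSO wells and corrected using vehicle-only plates.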

HACAT [2] = assay: qHTS assay to identify novel small-molecules to repurpose for Merkel cell carcinoma treatment (AID 1296009); conditions: MCC and control cell lines, CellTiter-Glo viability, 72 h; at 44.8 µM (top of the series) unless noted; also: nearly all actives have a fitted effect of over 60% in size
Procedure, shortened: as §2

HEK293T = assay: as above; conditions: MCC and control cell lines, CellTiter-Glo viability, 72 h; at 44.8 µM (top of the series) unless noted
Procedure, shortened: as §2

C=C[C@H]1CN2CC[C@H]1C[C@@H]2[C@@H](O)c1ccnc2ccc(OC)cc12
inactive: max response (CRL-7250) -2.42% | max response (HEK293) -4.02% | max response (HaCat [1]) -4.58% | max response (KB-3-1) -6.93% | max response (NIH3T3) 1.59% | Potency (MCC-13) | Potency (MCC-26) | Potency (MKL-1) | Potency (MKL-2) | Potency (UISO) | Potency (WaGa) | Potency (C33A) | Potency (CAOV3) | Potency (CASKI) | Potency (Es-2) | Potency (HeLa)

CNCCc1ccccn1
inactive: Potency (W2) | outcome (CRL-7250) | max response (HEK293) -1.02% | max response (HaCat [1]) -8.27% | max response (KB-3-1) 5.51% | max response (NIH3T3) -2.69% | Potency (MCC-13) | Potency (MCC-26) | Potency (MKL-1) | Potency (MKL-2) | Potency (UISO) | Potency (WaGa) | Potency (C33A) | Potency (CAOV3) | Potency (CASKI) | Potency (Es-2) | Potency (HeLa)

CCC1NC(=O)c2cc(S(N)(=O)=O)c(Cl)cc2N1 (configuration not stated)
inactive: max response (CRL-7250) -0.729% | max response (HEK293) -0.132% | max response (HaCat [1]) -3.39% | max response (KB-3-1) -10.4% | max response (NIH3T3) 3.38% | Potency (MCC-13) | Potency (MCC-26) | Potency (MKL-1) | Potency (MKL-2) | Potency (UISO) | Potency (WaGa) | Potency (C33A) | Potency (CAOV3) | Potency (CASKI) | Potency (Es-2) | Potency (HeLa)

CC(=O)Nc1ccc(OCC(O)CNC(C)C)cc1 (configuration not stated)
inactive: Potency (W2) | max response (CRL-7250) -5.23% | max response (HEK293) 4.87% | outcome (HaCat [1]) | max response (KB-3-1) -4.81% | max response (NIH3T3) -0.995% | outcome (HACAT [2]) | Potency (MCC-13) | Potency (MKL-1) | Potency (MKL-2) | Potency (WaGa) | Potency (C33A) | Potency (CAOV3) | Potency (CASKI) | Potency (Es-2) | Potency (HeLa)

CN(C)CCOC(=O)C(c1ccccc1)C1(O)CCCC1 (configuration not stated)
inactive: max response (CRL-7250) -17.7% | outcome (HEK293) | outcome (HaCat [1]) | max response (KB-3-1) -12% | max response (NIH3T3) -1.59% | outcome (HACAT [2]) | outcome (HEK293T) | Potency (MCC-13) | Potency (MKL-2) | Potency (UISO) | Potency (C33A) | Potency (CAOV3) | Potency (CASKI) | Potency (Es-2) | Potency (HeLa)

CC(=O)Nc1ccc(S(=O)(=O)Nc2ccc([N+](=O)[O-])cc2)cc1
inactive: Potency (W2) | max response (CRL-7250) -4.42% | max response (HEK293) -4.06% | outcome (HaCat [1]) | max response (KB-3-1) 15% | max response (NIH3T3) 3.15% | outcome (HACAT [2]) | Potency (MCC-13) | Potency (MCC-26) | Potency (MKL-1) | Potency (MKL-2) | Potency (UISO) | Potency (C33A) | Potency (CAOV3) | Potency (CASKI) | Potency (Es-2) | Potency (HeLa)
